# Calls of active or inactive are those of the source. How the source made its calls: active means hit-call score of the fitted dose curve at least 0.9, where 1 is the maximum; inactive means score below 0.9.
# Assay: ATG_AP_1_CIS: Attagene CIS-FACTORIAL HepG2 Assay for human Activator Protein 1 (AP-1) (AID 2282931)
# Details: HepG2 Attagene cis-factorial AP-1 reporter mRNA; actives raise or lower the signal
# Outline: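 Fluorescence of labelled PCR fragments separated by capillary electrophoresis gives reporter mRNA levels. HepG2 with transfected cis-regulated reporter units, 24 h exposure; DMSO serves as baseline for bidirectional curve fits.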
Compound,outcome,AC50
C=C(C)C(=O)OCCO,inactive,–
C1=Cc2ccccc2C1,inactive,–
CCOC(=O)CC,inactive,–
CCC(=O)Oc1ccc(/C(CC)=C(\CC)c2ccc(OC(=O)CC)cc2)cc1,–,11.6 µM (active)
CO[Si](CCC1CCC2OC2C1)(OC)OC (stereo not given),inactive,–
CCCCCC/C=C\CCCCCCCC(=O)O,inactive,–
Cc1cc(=O)n(-c2ccccc2)n1C,inactive,–
FC(F)(F)C(=NOCC1OCCO1)c1ccc(Cl)cc1,inactive,–
CCOC(=O)N1CCC(=C2c3ccc(Cl)cc3CCc3cccnc32)CC1,inactive,–
COc1cc(C)ccc1C(C)C,inactive,–
CCCCCCCOC(=O)CCC,inactive,–
Cc1ccc(C(C)c2ccc(C)c(C)c2)cc1C,–,48.7 µM (active)
O=C(/C=C/C=C/c1ccc2c(c1)OCO2)N1CCCCC1,inactive,–
CC(C)=CCC[C@H](C)CCO,inactive,–
O=C1CCCCCCCCCCC(=O)OCCO1,inactive,–
COCC(C)N (stereo not given),inactive,–
CC(=O)[C@@]1(O)CC[C@H]2[C@@H]3C[C@H](C)C4=CC(=O)C=C[C@]4(C)[C@@]3(F)[C@@H](O)C[C@@]21C,inactive,–
CC(C)CC(O)Cc1ccccc1 (stereo not given),inactive,–
CCCCOCCOC(=O)COc1nc(Cl)c(Cl)cc1Cl,inactive,–
COC(=O)/C=C\C(=O)O,inactive,–

Compound,outcome,AC50
C=C[Si](OC(C)=O)(OC(C)=O)OC(C)=O,inactive,–
Cc1c(C)c([N+](=O)[O-])c(C(C)(C)C)c([N+](=O)[O-])c1C,inactive,–
O=[N+]([O-])C1(Br)COCOC1,inactive,–
CC(C)=CC1CC(C)CCO1 (stereo not given),inactive,–
Nc1ccc(-c2ccc(F)cc2)cc1,inactive,–
FC(F)=C(F)OC(F)(F)C(F)(F)C(F)(F)F,inactive,–
CCCOC(=O)CCCCC(=O)OCCC,inactive,–
OCCN(CCO)c1ccccc1,inactive,–
O=C(O)c1cc(Cl)cc([N+](=O)[O-])c1Cl,inactive,–
CCCCC(CC)COC(=O)c1ccccc1O (stereo not given),inactive,–
CCc1nccnc1C,inactive,–
CC(=O)Nc1ccc2c(c1)Cc1cc(NC(C)=O)ccc1-2,inactive,–
OCCCS,inactive,–
Cc1cccc(OCCOc2cccc(C)c2)c1,inactive,–
Cc1ccc([N+](=O)[O-])cc1S(=O)(=O)O,inactive,–
COC(=O)c1cc(Cl)ccc1[N+](=O)[O-],inactive,–
Cc1oncc1C(=O)Nc1ccc(C(F)(F)F)cc1,–,100 µM (active)
CC(C)c1ccc2cc(C(C)C)ccc2c1,–,55.8 µM (active)
C=CC(=O)OCCOC(=O)C=C,–,126 µM (active)
CCCCCCCCCCCCCOP(=O)(O)O,inactive,–

# Assay: ATG_AP_2_CIS: Attagene CIS-FACTORIAL HepG2 Assay for human Activator Protein 2 (AP-2) (AID 2282932)
# Details: HepG2 AP-2 cis-reporter, Attagene transcription factor profiling; actives raise or lower the signal
# Outline: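 HepG2, transient MRTU transfection, cis-regulated reporters; 24 h compound exposure; RNA isolated, RT-PCR, 6-FAM labelling, HpaI digest, CE fluorescence. DMSO = negative control/baseline, bidirectional fit.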
Compound,outcome,AC50
C=C(C)C(=O)OCCO,inactive,–
C1=Cc2ccccc2C1,inactive,–
CCOC(=O)CC,inactive,–
CCC(=O)Oc1ccc(/C(CC)=C(\CC)c2ccc(OC(=O)CC)cc2)cc1,inactive,–
CO[Si](CCC1CCC2OC2C1)(OC)OC (stereo not given),inactive,–
CCCCCC/C=C\CCCCCCCC(=O)O,inactive,–
Cc1cc(=O)n(-c2ccccc2)n1C,inactive,–
FC(F)(F)C(=NOCC1OCCO1)c1ccc(Cl)cc1,inactive,–
CCOC(=O)N1CCC(=C2c3ccc(Cl)cc3CCc3cccnc32)CC1,inactive,–
COc1cc(C)ccc1C(C)C,inactive,–
CCCCCCCOC(=O)CCC,inactive,–
Cc1ccc(C(C)c2ccc(C)c(C)c2)cc1C,inactive,–
O=C(/C=C/C=C/c1ccc2c(c1)OCO2)N1CCCCC1,inactive,–
CC(C)=CCC[C@H](C)CCO,inactive,–
O=C1CCCCCCCCCCC(=O)OCCO1,inactive,–
COCC(C)N (stereo not given),inactive,–
CC(=O)[C@@]1(O)CC[C@H]2[C@@H]3C[C@H](C)C4=CC(=O)C=C[C@]4(C)[C@@]3(F)[C@@H](O)C[C@@]21C,inactive,–
CC(C)CC(O)Cc1ccccc1 (stereo not given),inactive,–
CCCCOCCOC(=O)COc1nc(Cl)c(Cl)cc1Cl,inactive,–
COC(=O)/C=C\C(=O)O,inactive,–

Compound,outcome,AC50
C=C[Si](OC(C)=O)(OC(C)=O)OC(C)=O,inactive,–
Cc1c(C)c([N+](=O)[O-])c(C(C)(C)C)c([N+](=O)[O-])c1C,inactive,–
O=[N+]([O-])C1(Br)COCOC1,inactive,–
CC(C)=CC1CC(C)CCO1 (stereo not given),inactive,–
Nc1ccc(-c2ccc(F)cc2)cc1,inactive,–
FC(F)=C(F)OC(F)(F)C(F)(F)C(F)(F)F,inactive,–
CCCOC(=O)CCCCC(=O)OCCC,inactive,–
OCCN(CCO)c1ccccc1,inactive,–
O=C(O)c1cc(Cl)cc([N+](=O)[O-])c1Cl,inactive,–
CCCCC(CC)COC(=O)c1ccccc1O (stereo not given),inactive,–
CCc1nccnc1C,inactive,–
CC(=O)Nc1ccc2c(c1)Cc1cc(NC(C)=O)ccc1-2,inactive,–
OCCCS,inactive,–
Cc1cccc(OCCOc2cccc(C)c2)c1,inactive,–
Cc1ccc([N+](=O)[O-])cc1S(=O)(=O)O,–,163 µM (active)
COC(=O)c1cc(Cl)ccc1[N+](=O)[O-],inactive,–
Cc1oncc1C(=O)Nc1ccc(C(F)(F)F)cc1,inactive,–
CC(C)c1ccc2cc(C(C)C)ccc2c1,inactive,–
C=CC(=O)OCCOC(=O)C=C,–,27.2 µM (active)
CCCCCCCCCCCCCOP(=O)(O)O,inactive,–
